This is a sample that favours compounds with a hit; in the whole collection about 5.5% have one here.
Gal4-VP16 FLuc: inhibits Gal4-VP16 luciferase reporter, ROR gamma counter-screen | Drosophila S2 Gal4-VP16 UAS-luciferase, luminescence, 20 h | Potency, µM (top dose mostly 53.6 µM), for the others: at the top dose activity, negative = inhibition, usual class: inhibitors | 310,000 tested, 3.5% active | AID 2546;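 note: Gal4-VP16 expression switched on by copper sulfate through the metallothionein promoter; potency is the fitted concentration of half-maximal effect; % is set by controls: 0 for no effect and ±100 for the full control effect; nearly all actives have a fitted effect of over 50% in size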
MBNL1-CUG inh: blocks human MBNL1 binding to CUG repeat RNA; Q9NR56; TR-FRET MBNL1-His/biotin-(CUG)12 binding, 665/545 ratio; Potency, µM (top dose mostly 57.5 µM), for the others: at the top dose activity change, negative = inhibition, usual class: inhibitors; 280,000 tested, 0.036% active; active = well fitted inhibition curve with a large enough effect in the signal ratio, with a control signal flat, not every such curve was filed as active; inconclusive = small, poorly fitted or top-dose-only effect, or effect the other way, or a change in a side signal; inactive = no such curve, though single readings can be large or run the other way; the % refers to the signal ratio; note: potency is the fitted concentration of half-maximal effect; % is set by controls: 0 for no effect and ±100 for the full control effect
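MBNL1-His + Biotin-(CUG)12, cpd titration 92 nM–58 uM; Tb anti-His Ab 0.055 ng/ul, SA-XL665 5 nM (final); 60 min RT; ratiometric 665/545 nm, Ex 340 nm; normalized to buffer and full-complex controls.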
CBFb-RUNX1 inh: CBF-beta/RUNX1 interaction disruption. 230,000 tested, under 10 active. AlphaScreen CBFb-His/RUNX1-biotin binding, biochemical. AID 1477. Potency, µM (top dose mostly 59.8 µM), for the others: at the highest dose activity, negative = inhibition, actives largely listed as inhibitors; note: % of control where 0% means no effect
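Proteins preincubated together for 20 min at RT before compound addition; 15 min later, nickel and streptavidin beads were added and left 90 min prior to AlphaScreen measurement.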
Six1-Eya2 blk: inhibitors of human Six1/Eya2 interaction | Q15475+O00167 | AlphaScreen GST-Six1/His-Eya2 binding, biochemical; active compounds read low | activity change, % (test concentration not listed) | 360,000 tested, 0.56% active | AID 651725; in the data active = activity change below about -65%; inconclusive = mostly about -30% to -63%; note: % is set by controls: 0 for no effect and ±100 for the full control effect
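AlphaScreen with GST-Six1 and His-Eya2 (5X mix: 250 nM and 500 nM), glutathione donor and nickel acceptor beads; buffer 50 mM Tris pH 8.0, 300 mM NaCl, 1 mM TCEP; 1 h at 37 C in the dark.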
RORg inh: ROR gamma (mouse) transcription inhibition. 310,000 tested, 5.4% active. Drosophila S2 Gal4-RORgamma UAS-luciferase reporter, 20 h. Potency, µM (highest dose often 53.6 µM), inactives show top-dose activity change, negative = inhibition, actives largely listed as inhibitors; note: potency is the fitted concentration of half-maximal effect; % is set by controls: 0 for no effect and ±100 for the full control effect; nearly all actives have a fitted effect of over 60% in size
Target sequence (P51450 whole entry, looked up, the tested form may be a part): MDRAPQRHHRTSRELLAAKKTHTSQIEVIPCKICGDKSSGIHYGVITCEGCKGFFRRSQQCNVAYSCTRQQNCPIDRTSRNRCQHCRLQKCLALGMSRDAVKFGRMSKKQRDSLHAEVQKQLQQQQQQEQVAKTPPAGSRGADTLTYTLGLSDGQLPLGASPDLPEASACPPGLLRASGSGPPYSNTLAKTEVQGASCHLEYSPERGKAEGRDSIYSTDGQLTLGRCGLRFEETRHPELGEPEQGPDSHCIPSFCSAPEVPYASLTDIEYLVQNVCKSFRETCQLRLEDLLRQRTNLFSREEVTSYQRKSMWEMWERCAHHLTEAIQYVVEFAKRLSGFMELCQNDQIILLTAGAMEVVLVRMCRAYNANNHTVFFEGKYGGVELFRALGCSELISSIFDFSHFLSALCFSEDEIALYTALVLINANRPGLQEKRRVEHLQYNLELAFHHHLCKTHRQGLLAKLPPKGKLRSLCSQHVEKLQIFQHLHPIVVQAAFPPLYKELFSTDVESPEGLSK
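Read-out: Photinus luciferase luminescence; inhibitors lower reporter signal. Insect Schneider cells with Gal4-ROR gamma fusion under metallothionein promoter, UAS reporter; 700 uM final copper sulfate induction, 20 hr, ambient temperature.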
CtBP-E1A blk: CtBP/E1A binding inhibition; AlphaScreen GST-E1A/His-CtBP binding, 1536-well; active compounds read low; activity change, % (no concentration beside the values); 340,000 tested, 0.49% active; AID 651724; in the data active = activity change below about -65%; inconclusive = mostly about -30% to -63%; note: % is set by controls: 0 for no effect and ±100 for the full control effect
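Protein mix (5X: 125 nM each GST-E1A, His-CtBP) was incubated with pinned compound 2 h at 37 deg C in dark, in 50 mM Tris pH 8.0 buffer with 300 mM NaCl. Glutathione donor and nickel acceptor beads followed; AlphaScreen signal read after 1 h.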
Starred values were filed as active, the others as inactive; ? = inconclusive; nt = not tested or not shown; [ ] = another dose, or the depositor's remark. Unless noted, calls come from the whole dose curve; as a rule, active = well fitted curve in the direction sought with a large enough effect; inconclusive = small, poorly fitted or top-dose-only effect, or another doubt; inactive = no such curve, though single readings can be large; an effect the other way counts as inactive or inconclusive.

SMILES	Gal4-VP16 FLuc	MBNL1-CUG inh	CBFb-RUNX1 inh	Six1-Eya2 blk	RORg inh	CtBP-E1A blk
Cc1ccccc1OCc1n(CC(=O)OC2CC(C)CCC2C(C)C)c2ccccc2[n+]1C (configuration not stated)	18µM*	10%	5%	0	?	-6
COc1ccccc1CNS(=O)(=O)c1c(C(=O)N2CCCCCC2)c(C)n(C)c1C	-10%	-5%	nt	-1	-23%	3
O=C(CNC(=O)c1ccccc1Br)N/N=C\c1cc([N+](=O)[O-])cc(Br)c1O	7.9µM*	?	nt	?	11µM*	-73*
CCN(CC(=O)Nc1c(F)cccc1F)C(=O)CCNC(=O)c1ccc([N+](=O)[O-])cc1	nt	nt	nt	1	nt	3
O=C(CNS(=O)(=O)c1ccc(Br)cc1)NCc1ccncc1	3%	-10%	nt	8	-21%	4
FC(F)(F)c1cc(CCN2C(=S)NC[C@@H]2Cc2ccccc2)cc(C(F)(F)F)c1	2.8µM*	20%	16%	1	3.5µM*	7
O=C(NC(=S)Nc1nc(-c2ccccc2)cs1)c1ccco1	?	9%	-1%	-1	3.5µM*	0
COc1ccc(C(=O)NC(=S)Nc2ccc(CN3CCOCC3)cc2)cc1Br	18µM*	1%	nt	?	7.1µM*	nt
COc1cc(NC(=S)NCCC(c2ccccc2)c2ccccc2)c(OC)cc1Cl	3.2µM*	3%	-6%	-18	5µM*	-14
COc1ccc2[nH]c(C)c(CCNC(=S)Nc3cc(C)cc(C)c3)c2c1	11µM*	7%	-25%	-21	2.2µM*	-5
COc1cc(/C=N/NC(=S)N/N=C/c2cc(OC)c(OC)c(OC)c2)cc(OC)c1OC	4µM*	nt	-6%	-21	?	-19
Cc1cc(C)cc(CC(Cc2nc3ccccc3[nH]2)c2nc3ccccc3[nH]2)c1 (configuration not stated)	11µM*	-4%	-8%	-17	11µM*	-3
Cc1cc(C)nc(NN2C(=O)C=CC2=O)n1	?	9%	nt	0	?	nt
NC(=S)N/N=C/c1ccccc1OC(=O)c1cc2ccccc2oc1=O	7.1µM*	?	nt	?	7.1µM*	nt
COc1ccc(-c2csc(NC(=S)NC(=O)c3ccc4ccccc4c3)n2)cc1OC	?	-19%	nt	-2	2µM*	-25
CC1=NN(c2ccc(C)c(C)c2)C(=O)/C1=C\C=C\c1ccc([N+](=O)[O-])o1	?	nt	?	-26	10µM*	-12
CCC(CO)Oc1cc(NC(=O)c2cccc(C)c2)c2ncn(C(C)C)c2c1 (configuration not stated)	nt	nt	nt	0	nt	-22
Cc1cccc(NC(=O)CN(CC2CCCO2)C(=O)c2cc(S(=O)(=O)N(C)C)ccc2F)c1C (configuration not stated)	nt	nt	nt	1	nt	1
Cc1ccccc1NC(=O)Nc1cccs1	-3%	1%	-20%	-1	?	-6
CCN1CCN(C(=O)c2ccc3c(=O)n(C4CCCC4)c(=S)[nH]c3c2)CC1	14µM*	5%	4%	1	7.1µM*	1
CCc1cc2c(N3CCCCC3)ncnc2s1	35µM*	-5%	-5%	5	?	10
CCCOC(=O)Nc1ccc(N2CCCCC2)cc1	?	-7%	-19%	-24	11µM*	-15
Brc1ccc(/C=N/Nc2nncc(-c3ccccc3)n2)o1	-6%	nt	-22%	nt	3.5µM*	nt
CC1CN(c2ccc(NC(=S)Nc3ccc(N4CC(C)OC(C)C4)cc3)cc2)CC(C)O1 (configuration not stated)	8.9µM*	3%	-25%	-1	2.5µM*	nt
Cc1n[nH]c(=S)n1/N=C/c1c(O)ccc2ccccc12	?	29%	nt	-11	?	-23
SMILES	Gal4-VP16 FLuc	MBNL1-CUG inh	CBFb-RUNX1 inh	Six1-Eya2 blk	RORg inh	CtBP-E1A blk
O=C(/C=C/c1ccco1)Nc1cccc(NC(=O)/C=C/c2ccco2)n1	?	nt	?	-15	18%	2
Cc1cc([N+](=O)[O-])nn1CC(=O)NNC(=S)Nc1ccc(F)cc1	?	14%	-4%	9	14µM*	2
Cc1cc(CC(C)C)n(-c2nc3ccccc3c(=O)n2OCC(N)=O)n1	5.6µM*	-9%	9%	-4	2.2µM*	2
O=C(C1CCCCC1)N1CCC2CC1c1cc(Cl)ccc12 (configuration not stated)	nt	nt	nt	1	nt	1
O=C(NN=C1CCCC1)c1ccccc1O	?	9%	nt	-4	?	-1
Cc1ccc(NC(=O)c2ccc(=O)[nH]c2)cc1S(=O)(=O)N1CCCCCC1	nt	nt	nt	?	nt	0
C=C(C(=O)c1ccccc1)C(C(=C)C(=O)c1ccccc1)c1ccc(OC)cc1	-8%	nt	5%	3	26%	nt
COc1ccccc1CNC(=O)CCc1ccccc1	28%	6%	nt	-2	?	nt
COc1ccc(C(=O)/C=C/C(=O)N(CC(=O)NC2CCCCC2)CC2CCCO2)c(O)c1 (configuration not stated)	3.2µM*	0%	2%	0	6.3µM*	5
Cc1cc(OCn2ccc(C(=O)O)n2)ccc1Cl	16µM*	-6%	1%	4	?	3
CCNC(=S)N1CCN(c2ccccn2)CC1	-2%	-5%	-8%	0	-40%	0
COc1ccc(OC)c(-n2c(-c3ccccc3)n[nH]c2=S)c1	?	2%	1%	-2	10µM*	-1
Cc1cc(C(=O)COc2ccccc2C(N)=O)c(C)n1CC1CCCO1 (configuration not stated)	10µM*	0%	1%	-6	-34%	0
N#C/C(=C/c1ccco1)c1nc2ccccc2s1	5.6µM*	nt	-10%	-12	5µM*	-12
Cc1ccc(O)c(C(=O)CC(=O)c2ccccc2Cl)c1	13µM*	4%	0%	-2	7.1µM*	-13
S=c1[nH]nc(-c2cccnc2)n1/N=C/c1ccco1	-4%	?	-3%	8	?	0
O=C(NCc1n[nH]c(=S)n1-c1ccc(F)cc1)c1ccc(S(=O)(=O)N2CCCCC2)cc1	-2%	-2%	nt	-2	-24%	5
O=C1CC(C(=O)O)S/C(=N\NC(=O)c2ccc(F)cc2)N1 (configuration not stated)	4%	nt	19%	-4	-20%	-4
COc1ccc(NC(=O)c2c(NC(=O)CNCc3ccco3)sc3c2CCC3)c(OC)c1	2.5µM*	-8%	-3%	-1	1.1µM*	-3
COc1ccc(CCNS(=O)(=O)c2ccc(N3CCCC3=O)cc2)cc1	nt	nt	nt	1	nt	-1
Cc1ccc2nc(SCC(=O)Nc3ccc4c(c3)OCO4)nc(=O)n2c1	nt	nt	nt	5	nt	-3
Cc1ccc(C(=O)CSC2=C(C#N)C(c3ccco3)C3=C(CC(C)(C)CC3=O)N2)cc1 (configuration not stated)	-5%	25%	-1%	-3	0%	-12
CC(=O)c1c(N2CCN(C)CC2)[nH]c(-c2ccccc2)nc1=S	-20%	4%	-9%	-7	10µM*	-3
COC(=O)c1sccc1NC(=S)Nc1ccc(F)cc1F	?	-10%	5%	-17	5.6µM*	nt
COc1ccc(CNC(=S)N/N=C/c2ccncc2)cc1	?	-14%	5%	-6	?	2
